# DT40 TDP1 no CPT: qHTS for Inhibitors of human tyrosyl-DNA phosphodiesterase 1 (TDP1): qHTS in cells in absence of CPT. Potency, µM (doses to about 46.2 µM), inactives show at the top dose activity change, negative = growth inhibition, actives largely listed as inhibitors. AID 686978, 2013. DT40 Tdp1-/- hTDP1 cells, no CPT, ATP luminescence, 48 h. actives 15% (n = 420,000); further: nearly all actives have a fitted effect of over 55% in size
#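 DT40 Tdp1-/-;hTDP1 cells, no CPT (DMSO vehicle only), 400 cells/well; compounds pin-transferred; ≥48 hr, 37 °C; CellTiter-Glo 30 min RT dark, luminescence read.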
# KB-3-1 tox: kills parental KB-3-1 adenocarcinoma cells | KB-3-1 viability, CellTiter-Glo ATP luminescence, 72 h | Potency, µM (titrated, usually from 46.1 µM), most hits filed as cytotoxic | actives 1.4% (n = 400,000); further: nearly all actives have a fitted effect of over 60% in size
#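 Parental KB-3-1 viability, qHTS format: 72 h compound exposure, 37 °C; CellTiter-Glo; media-only wells and DMSO plates as controls; concentration-effect fits on corrected data.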
# KB-V1 cytotox: KB-V1 MDR subline cytotoxicity; KB-V1 MDR cells viability, CellTiter-Glo, 72 h; Potency, µM (doses to about 46.1 µM), usual class: cytotoxic; actives 3.4% (n = 400,000); AID 1347076; further: nearly all actives have a fitted effect of over 60% in size
#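 KB-V1, DMEM (no phenol red) + 10% FBS; cpd pin-transferred, titration series; 72 h, 37 degrees C; CellTiter-Glo, luminescence. Data normalized, curve-fit.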
# TDP1 cell CPT: growth inhibition of DT40 Tdp1-/-;hTDP1 cells with camptothecin (screen for TDP1 inhibitors); chicken DT40 Tdp1-/-;hTDP1 cells + 20 nM CPT, ATP luminescence, 48 h; Potency, µM (doses to about 46.2 µM), for inactives: top-dose activity change, negative = growth inhibition, most hits filed as inhibitors; actives 12% (n = 420,000); AID 686979; further: nearly all actives have a fitted effect of over 55% in size
#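 Cell growth measured by CellTiter-Glo luminescence after a minimum 48 h, 37 C compound exposure with 20 nM CPT in Tdp1-knockout DT40 cells stably expressing hTDP1, seeded 400/well; qHTS titration format.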
# HT1080 IDH1KD tx: toxicity to HT-1080 IDH1 knockdown cells (counter line); HT-1080 IDH1 knockdown viability, ATP luminescence, 48 h; Potency, µM (titrated, usually from 46.1 µM), inactives show at the top dose activity, negative = toxicity, usual class: cytotoxic; actives 2% (n = 360,000); AID 686971;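 further: 0% = DMSO wells and -100% = cell-free medium wells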
#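 CellTiter-Glo luminescence after 48 h compound exposure at 37 degrees C of IDH1-knockdown HT-1080 cells in 5% FBS RPMI. %Activity scaled between DMSO wells and cell-free media wells, with curves fitted and assigned curve classes.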
# HT1080-NT tox: kills 2HG-producing HT-1080-NT fibrosarcoma cells; Potency, µM (highest dose often 46.1 µM), for the others: at the highest dose activity, negative = less viability, most hits filed as cytotoxic; HT-1080-NT fibrosarcoma viability, CellTiter-Glo ATP luminescence, 48 h; actives 1.6% (n = 360,000); AID 686970;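 further: NT is the 2HG producing partner of a matched IDH1 knockdown line; 0% = DMSO-treated cells and -100% = media-only wells without cells; nearly all actives have a fitted effect of over 55% in size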
#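 Toxicity toward the 2HG-producing NT line was scored as %Activity, normalised to DMSO and no-cell wells, from CellTiter-Glo luminescence after 48 hours' treatment.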
# Numbers without * were called inactive; i = inactive; ? = inconclusive; / = not tested or not shown; [ ] = another dose, or the depositor's remark. Shown are actives, neighbours in structure and some others; about 19% of the full set was active somewhere. The call rests on the fitted dose curve; in most records, active means well fitted curve in the direction sought with a large enough effect; inconclusive means small, poorly fitted or top-dose-only effect, or another doubt; inactive means no such curve, though single readings can be large; an effect the other way counts as inactive or inconclusive. Unless noted, on the % scale 0 is the no-effect control and ±100 the full control effect; potency means the concentration at half of the fitted maximal effect.
SMILES,DT40 TDP1 no CPT,KB-3-1 tox,KB-V1 cytotox,TDP1 cell CPT,HT1080 IDH1KD tx,HT1080-NT tox
CCOC(=O)C1CCN(c2c(C(=O)c3ccc(OCC)cc3)cnc3ccc(OC)cc23)CC1,21µM*,i,?,23µM*,/,/
CS(=O)(=O)N(CC(=O)N/N=C/c1ccccc1C(=O)O)c1cccc(Cl)c1Cl,0%,i,i,-14%,-9%,2%
Cc1cc(NC(=O)c2cc(-c3ccc(OC(C)C)cc3)nc3ccccc23)no1,8.2µM*,i,?,-61%,-10%,-1%
CCOC(=O)C1=C(CN2CCN(c3ccccc3)CC2)NC(=O)NC1c1ccc(C)cc1 (stereo not drawn),?,i,i,26µM*,/,/
CC(=O)c1sc2nsc(SCCN3CCCC3)c2c1N,?,i,i,26µM*,-2%,-10%
CCOC(=O)N1CCN(C(=O)c2ccc3c(c2)N(Cc2ccc(F)cc2)CCS3)CC1,9.2µM*,?,?,8.2µM*,-9%,-8%
Cc1ccc(-n2ncc3c(N4CCN(Cc5ccccc5)CC4)ncnc32)cc1Cl,9.2µM*,i,i,8.2µM*,/,/
Cc1ccc(Sc2c(C=O)c3ccccc3n2C)cc1,?,23µM*,?,?,?,?
CC(=O)Nc1ccc(CN2CCN(CCc3ccccc3)C(CCO)C2)cc1 (stereo not drawn),-9%,i,?,13%,-2%,-14%
O=C(Nc1cccnc1)C1Cc2c(-c3ccc4c(c3)OCO4)ccnc2O1 (stereo not drawn),1µM*,i,?,21µM*,?,?
Cc1ccc(S(=O)(=O)c2nc(S(C)(=O)=O)sc2N(C)Cc2ccccc2)cc1,21µM*,i,i,?,/,/
O=C(NCc1ccc(F)cc1)c1ccc(Nc2nc3ccccc3n3nnnc23)cc1,15µM*,i,i,21µM*,/,/
Cc1cccc(Nc2nc(N)c([N+](=O)[O-])c(N3CC(C)OC(C)C3)n2)c1 (stereo not drawn),?,?,i,?,5%,4%
CN(C(=O)c1cc2c(s1)-c1ccccc1S(=O)(=O)C2)c1ccccc1,23µM*,i,i,12µM*,-1%,0%
C#CCNC(=O)C1=C[C@@H](c2ccc(C#C)cc2)[C@H](CCCO)[C@@H](OCC)O1,-22%,i,i,-24%,-1%,-4%
Cc1ccc2nc(-c3ccc(Cl)cc3)c(Cc3ccccc3C(F)(F)F)n2c1,?,i,?,26µM*,6%,3%
Cc1cc(=O)n2nc(N3CCCC(C(=O)NCc4ccccc4Cl)C3)sc2n1 (stereo not drawn),8%,i,i,-11%,-1%,2%
COc1ccc(C(=O)NCC(c2ccco2)N2CCc3ccccc32)c(OC)c1 (stereo not drawn),7.3µM*,i,?,?,-16%,0%
CCN1CCN(c2c(S(=O)(=O)c3ccc(Cl)cc3)cnc3ccccc23)CC1,?,i,i,13µM*,/,/
CCOC(=O)c1noc2nc(C)n(CC(=O)Nc3ccc(OC)c(Cl)c3)c(=O)c12,/,i,i,/,/,/
O=C1NNC(c2ccccc2)=N/C1=C\c1ccco1,?,i,i,-27%,-8%,-1%
CCn1c(SCC(=O)Nc2cc(C)on2)nc2c(c1=O)SC(C)C2 (stereo not drawn),?,i,?,-16%,2%,4%
COc1ccc(NC(=O)CN(c2ccccc2OC)S(=O)(=O)c2cccs2)cc1Cl,15µM*,/,/,?,?,-23%
CCOc1ccc(CC(=O)NCc2ccc3c(c2)CCN3C(=O)c2ccccc2)cc1OCC,?,i,i,16µM*,/,/
O=C(Nc1cccc(Cl)c1)c1ccc(F)c(S(=O)(=O)N2CCN(c3ccccn3)CC2)c1,18µM*,?,?,23µM*,?,-19%
SMILES,DT40 TDP1 no CPT,KB-3-1 tox,KB-V1 cytotox,TDP1 cell CPT,HT1080 IDH1KD tx,HT1080-NT tox
COc1ccc2c(c1)OC[C@H]1c3cc4c(cc3O[C@@H]21)OCO4,-15%[9.04 µM],/,/,-31%[9.04 µM],/,/
CC1=C(C(=O)OC2CCCC2)C(c2coc3ccc(C)cc3c2=O)C2=C(CCCC2=O)N1 (stereo not drawn),21µM*,i,i,?,-18%,-14%
CC(=O)Nc1ccc(NC(=O)C2Cc3c(-c4ccc5c(c4)OCO5)ccnc3O2)cc1 (stereo not drawn),-6%,i,i,-7%,27%,19%
CCOC(=O)c1cc(-c2ccccc2)n(CCC(=O)NCCc2cccc(C)c2)c1C,?,i,i,16µM*,/,/
Cc1ccc(Cn2cc(C(=O)c3ccc(F)cc3)c(=O)c3cc4c(cc32)OCO4)cc1,?,i,i,?,/,/
CCCNC(=O)c1nnsc1S(=O)c1ccc(Cl)cc1 (stereo not drawn),0.52µM*,?,i,0.41µM*,16µM*,18µM*
CCOC(=O)C1CCCN(Cc2nc3ccc([N+](=O)[O-])cc3c(=O)n2-c2ccc(OC)cc2OC)C1 (stereo not drawn),23µM*,i,i,16µM*,8%,-5%
Cc1c(C(=O)N2CC[C@@H]3CCCC[C@H]3C2)sc2ncnc(NCCc3ccccn3)c12,?,/,/,-12%[9.04 µM],/,/
O=C1C2C3c4ccccc4C(c4ccccc43)[C@@H]2c2nc3ccccc3n21 (stereo partly drawn),10µM*,i,i,12µM*,-14%,-6%
Cc1c(C(=O)NCc2ccc([N+](=O)[O-])cc2)sc(=O)n1Cc1ccc2c(c1)OCO2,?,i,15µM*,?,-30%,?
CCCc1cc(=O)n2c(nc3ccccc32)[nH]1,?,i,i,?,-10%,-3%
Cc1ccc(C)c(N2CCN(C(=O)CCn3c(=O)c4cccn4c4cccnc43)CC2)c1,21µM*,/,/,?,/,/
O=C(Nc1ccc2c(c1)OCCO2)c1c(Cl)cccc1Cl,?,i,i,7%,3%,-1%
CC(=O)N(C)C[C@@H]1Oc2ncc(C#Cc3ccc(F)cc3)cc2C(=O)N([C@@H](C)CO)C[C@H]1C,-21%,i,i,-8%,-2%,-7%
Cc1nn(C)c(Sc2ccccc2N)c1[N+](=O)[O-],?,i,i,?,-4%,-13%
